This is an account of results in the supplement of paper PMC7724964.

Sequence of KPNB1 1-876 IBN_N+Arm (domain begin residue: 1, domain end residue: 876), Q14974 (Q14974 whole entry, the tested form may be a part): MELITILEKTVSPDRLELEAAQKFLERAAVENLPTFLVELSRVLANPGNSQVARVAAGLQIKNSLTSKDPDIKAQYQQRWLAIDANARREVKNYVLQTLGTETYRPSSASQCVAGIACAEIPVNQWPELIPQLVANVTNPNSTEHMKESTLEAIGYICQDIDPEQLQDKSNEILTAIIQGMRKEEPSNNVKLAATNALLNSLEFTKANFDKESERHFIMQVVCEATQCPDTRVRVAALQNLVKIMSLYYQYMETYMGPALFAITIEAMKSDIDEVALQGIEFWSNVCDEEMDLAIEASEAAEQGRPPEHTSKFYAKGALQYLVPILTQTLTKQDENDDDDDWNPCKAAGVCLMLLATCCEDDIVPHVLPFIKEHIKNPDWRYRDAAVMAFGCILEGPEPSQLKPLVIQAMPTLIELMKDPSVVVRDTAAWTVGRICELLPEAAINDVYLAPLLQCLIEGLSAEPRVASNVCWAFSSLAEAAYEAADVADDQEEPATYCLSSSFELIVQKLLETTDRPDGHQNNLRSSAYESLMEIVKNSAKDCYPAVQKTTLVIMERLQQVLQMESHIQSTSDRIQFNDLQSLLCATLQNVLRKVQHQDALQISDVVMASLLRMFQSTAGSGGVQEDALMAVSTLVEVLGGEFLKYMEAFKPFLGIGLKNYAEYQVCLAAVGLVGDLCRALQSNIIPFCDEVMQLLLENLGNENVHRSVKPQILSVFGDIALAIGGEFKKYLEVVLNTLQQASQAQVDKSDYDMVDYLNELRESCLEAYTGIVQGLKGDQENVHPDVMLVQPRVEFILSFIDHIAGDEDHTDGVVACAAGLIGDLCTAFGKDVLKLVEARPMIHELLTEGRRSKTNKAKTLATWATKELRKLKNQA
Sequence of KDM6A 1-520 TPR_8 (domain begin residue: 1, domain end residue: 520), O15550 (O15550 whole entry): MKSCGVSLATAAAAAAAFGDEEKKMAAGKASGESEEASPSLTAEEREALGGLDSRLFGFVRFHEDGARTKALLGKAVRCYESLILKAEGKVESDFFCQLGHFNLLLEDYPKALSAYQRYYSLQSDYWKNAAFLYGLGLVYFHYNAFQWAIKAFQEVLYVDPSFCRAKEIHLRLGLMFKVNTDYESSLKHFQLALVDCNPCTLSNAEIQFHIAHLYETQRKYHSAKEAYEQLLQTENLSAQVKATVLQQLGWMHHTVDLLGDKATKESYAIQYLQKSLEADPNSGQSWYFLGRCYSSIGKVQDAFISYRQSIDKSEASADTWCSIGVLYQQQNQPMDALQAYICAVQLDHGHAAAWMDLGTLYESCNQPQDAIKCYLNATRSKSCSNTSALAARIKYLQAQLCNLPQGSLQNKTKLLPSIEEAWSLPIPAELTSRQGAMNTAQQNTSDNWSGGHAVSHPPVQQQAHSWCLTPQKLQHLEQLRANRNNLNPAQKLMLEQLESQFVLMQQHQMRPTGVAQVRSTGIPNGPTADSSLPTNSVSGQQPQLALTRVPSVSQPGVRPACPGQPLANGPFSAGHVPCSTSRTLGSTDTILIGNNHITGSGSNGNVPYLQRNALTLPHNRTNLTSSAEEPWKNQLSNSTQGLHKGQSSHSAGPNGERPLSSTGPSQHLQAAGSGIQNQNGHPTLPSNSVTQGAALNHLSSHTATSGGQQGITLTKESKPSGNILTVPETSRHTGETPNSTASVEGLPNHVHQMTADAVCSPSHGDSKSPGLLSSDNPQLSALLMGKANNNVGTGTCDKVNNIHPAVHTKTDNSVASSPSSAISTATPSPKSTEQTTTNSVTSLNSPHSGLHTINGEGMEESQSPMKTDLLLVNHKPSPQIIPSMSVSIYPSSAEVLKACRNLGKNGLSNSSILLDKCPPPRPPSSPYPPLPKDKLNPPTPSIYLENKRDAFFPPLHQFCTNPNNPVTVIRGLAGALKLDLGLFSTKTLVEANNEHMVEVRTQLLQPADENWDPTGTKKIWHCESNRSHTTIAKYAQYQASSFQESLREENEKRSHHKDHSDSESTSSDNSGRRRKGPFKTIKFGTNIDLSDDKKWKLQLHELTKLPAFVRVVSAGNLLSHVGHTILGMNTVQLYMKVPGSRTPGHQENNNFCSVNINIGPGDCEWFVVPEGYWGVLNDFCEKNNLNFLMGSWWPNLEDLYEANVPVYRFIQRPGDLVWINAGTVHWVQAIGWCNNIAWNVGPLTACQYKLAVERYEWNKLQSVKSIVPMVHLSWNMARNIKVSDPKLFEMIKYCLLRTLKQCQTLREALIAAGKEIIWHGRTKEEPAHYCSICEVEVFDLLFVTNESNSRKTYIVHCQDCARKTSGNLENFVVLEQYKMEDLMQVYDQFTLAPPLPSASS
Sequence of HSPA9 438-651 HSP70 (domain begin residue: 438, domain end residue: 651), P38646 (P38646 whole entry): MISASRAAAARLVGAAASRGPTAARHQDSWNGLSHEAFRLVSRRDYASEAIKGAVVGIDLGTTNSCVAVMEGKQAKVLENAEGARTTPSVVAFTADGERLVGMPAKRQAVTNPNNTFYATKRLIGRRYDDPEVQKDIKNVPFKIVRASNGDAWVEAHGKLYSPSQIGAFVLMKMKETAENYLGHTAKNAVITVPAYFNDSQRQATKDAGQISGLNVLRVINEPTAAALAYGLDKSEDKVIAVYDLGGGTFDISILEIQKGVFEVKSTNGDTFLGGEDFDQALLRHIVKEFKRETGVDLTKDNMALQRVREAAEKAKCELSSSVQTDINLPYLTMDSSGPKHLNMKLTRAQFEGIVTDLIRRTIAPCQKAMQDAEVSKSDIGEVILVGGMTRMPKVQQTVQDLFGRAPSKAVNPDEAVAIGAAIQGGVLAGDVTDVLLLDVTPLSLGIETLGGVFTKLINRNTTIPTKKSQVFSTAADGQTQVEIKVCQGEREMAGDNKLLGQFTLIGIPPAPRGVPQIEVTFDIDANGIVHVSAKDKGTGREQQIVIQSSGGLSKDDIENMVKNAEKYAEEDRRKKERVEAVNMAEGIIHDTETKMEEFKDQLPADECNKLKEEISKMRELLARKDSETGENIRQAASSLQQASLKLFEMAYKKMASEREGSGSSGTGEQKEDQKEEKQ
Sequence of MAD2L1 2-205 HORMA (domain begin residue: 2, domain end residue: 205), Q13257 (Q13257 whole entry): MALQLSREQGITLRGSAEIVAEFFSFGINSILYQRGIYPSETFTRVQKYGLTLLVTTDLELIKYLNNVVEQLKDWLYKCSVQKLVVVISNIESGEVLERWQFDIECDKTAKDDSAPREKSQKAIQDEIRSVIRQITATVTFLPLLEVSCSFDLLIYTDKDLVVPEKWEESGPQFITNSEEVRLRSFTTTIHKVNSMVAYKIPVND

The first assay deals with KPNB1 1-876 IBN_N+Arm (domain begin residue: 1, domain end residue: 876), Q14974. The experiment in a line: phage ELISA signal ratio (GST-PRM binding over GST background); higher = stronger binding of peptide-phage to the PRM. Put shortly:
(§1)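 Approximately 48 individual clones from selection rounds 4 and 5 were tested by phage ELISA, and those scoring positive were sequenced. They came from five rounds of selecting an M13 phage library of randomized, cysteine-free, glycine-flanked hexadecapeptides on the gene-8 major coat protein against human peptide recognition domains fused to the C-terminus of glutathione S-transferase (GST) in 96-well plates. Each figure in the table is the ELISA signal on the GST-domain fusion relative to the signal on GST alone.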
For orientation: In an ELISA, binding on a coated surface is turned into a signal by an enzyme label.
In the case of LDWVSMFEDNSSQFSV, the “phage ELISA signal ratio” value turned out to be 17.2.
As for PWPQEYTTDLTSVFWF, the “phage ELISA signal ratio” value was 19.7.
In the case of WVETSTYPEWPAVFVF, the “phage ELISA signal ratio” value turned out to be 16.3.

A further assay concerns the target T1, IRS1 157-267 IRS (domain begin residue: 157, domain end residue: 267), P35568.
T1 chain: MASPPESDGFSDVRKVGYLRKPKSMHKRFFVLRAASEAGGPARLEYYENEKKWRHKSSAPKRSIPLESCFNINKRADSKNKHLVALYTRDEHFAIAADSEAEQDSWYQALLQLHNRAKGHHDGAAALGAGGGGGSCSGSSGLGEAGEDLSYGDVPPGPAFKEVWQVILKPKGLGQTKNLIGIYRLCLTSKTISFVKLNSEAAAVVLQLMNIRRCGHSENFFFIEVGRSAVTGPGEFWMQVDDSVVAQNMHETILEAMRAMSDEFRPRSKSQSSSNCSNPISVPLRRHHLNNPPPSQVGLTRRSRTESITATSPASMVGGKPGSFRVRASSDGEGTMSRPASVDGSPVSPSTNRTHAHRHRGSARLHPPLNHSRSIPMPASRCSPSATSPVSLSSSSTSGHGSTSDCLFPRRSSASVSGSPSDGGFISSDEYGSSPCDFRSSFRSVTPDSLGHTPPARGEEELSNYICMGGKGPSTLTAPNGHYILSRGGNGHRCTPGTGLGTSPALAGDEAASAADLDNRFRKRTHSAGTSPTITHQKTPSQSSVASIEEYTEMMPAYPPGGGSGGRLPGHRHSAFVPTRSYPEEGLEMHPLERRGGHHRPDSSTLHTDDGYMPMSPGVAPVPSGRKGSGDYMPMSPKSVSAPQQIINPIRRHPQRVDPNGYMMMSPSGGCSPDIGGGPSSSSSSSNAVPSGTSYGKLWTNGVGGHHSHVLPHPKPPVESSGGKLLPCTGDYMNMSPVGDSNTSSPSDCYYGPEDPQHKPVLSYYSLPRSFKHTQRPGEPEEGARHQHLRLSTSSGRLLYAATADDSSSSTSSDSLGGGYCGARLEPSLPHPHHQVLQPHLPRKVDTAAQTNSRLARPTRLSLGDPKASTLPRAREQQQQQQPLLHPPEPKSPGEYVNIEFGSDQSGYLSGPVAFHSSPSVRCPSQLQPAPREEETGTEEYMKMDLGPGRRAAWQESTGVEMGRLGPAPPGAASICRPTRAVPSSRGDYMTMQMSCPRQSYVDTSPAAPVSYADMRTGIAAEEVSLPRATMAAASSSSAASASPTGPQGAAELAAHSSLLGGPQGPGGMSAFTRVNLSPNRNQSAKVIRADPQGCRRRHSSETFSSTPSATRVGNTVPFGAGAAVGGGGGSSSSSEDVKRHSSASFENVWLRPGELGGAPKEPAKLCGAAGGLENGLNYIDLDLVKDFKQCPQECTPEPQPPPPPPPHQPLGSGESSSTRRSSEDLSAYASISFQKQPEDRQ
The description is as above. The method, boiled down:
as §1
On to IWTWEYNPHYEIIHDM, for which the “phage ELISA signal ratio” value was found to be 18.6.
In the case of WIPADFQEWMELVAYD, the “phage ELISA signal ratio” value is 22.4.
For DLVDWMSATWNENPWY, the “phage ELISA signal ratio” value was 20.7.
On to SDMNWWEEWDFFLARE, for which the “phage ELISA signal ratio” value is 15.

The target of a further assay is MAD2L1 2-205 HORMA (domain begin residue: 2, domain end residue: 205), Q13257. The assay is described as above. The method, boiled down:
as §1
For SGEWFKLPSFDEPRKG, the “phage ELISA signal ratio” value turned out to be 6.3.
The same measure, in the same setting: as for SWWMLQGPKQMNEIHA, the figure is 8.75.

A further assay concerns the target KDM6A 1-520 TPR_8 (domain begin residue: 1, domain end residue: 520), O15550. Described as above. Put shortly:
as §1
Consider WAEELYHSTQWLGVTE, for which the “phage ELISA signal ratio” value was found to be 5.83.
In the case of WSWPDLDVVQDMIVAE, the “phage ELISA signal ratio” value worked out at 5.09.
Turning to DNAMVIWHSTTELYQH, the “phage ELISA signal ratio” value came to 3.82.
The same measure, in the same setting: as for IYLDQWFEEISTYVPA, the figure is 8.33.
As for WENIWDDMIEQIIIPQ, the “phage ELISA signal ratio” value turned out to be 8.83.
With WGWDDIPALQEMKPTN, the “phage ELISA signal ratio” value is 7.16.
Regarding QWLEWISPEIDFTPME, the “phage ELISA signal ratio” value is 3.57.
With SPNVVEYPDWFMWAIE, the “phage ELISA signal ratio” value was 7.87.

The next assay has as its target T2, LBR 1-67 LBR_tudor (domain begin residue: 1, domain end residue: 67), Q14739.
T2 chain: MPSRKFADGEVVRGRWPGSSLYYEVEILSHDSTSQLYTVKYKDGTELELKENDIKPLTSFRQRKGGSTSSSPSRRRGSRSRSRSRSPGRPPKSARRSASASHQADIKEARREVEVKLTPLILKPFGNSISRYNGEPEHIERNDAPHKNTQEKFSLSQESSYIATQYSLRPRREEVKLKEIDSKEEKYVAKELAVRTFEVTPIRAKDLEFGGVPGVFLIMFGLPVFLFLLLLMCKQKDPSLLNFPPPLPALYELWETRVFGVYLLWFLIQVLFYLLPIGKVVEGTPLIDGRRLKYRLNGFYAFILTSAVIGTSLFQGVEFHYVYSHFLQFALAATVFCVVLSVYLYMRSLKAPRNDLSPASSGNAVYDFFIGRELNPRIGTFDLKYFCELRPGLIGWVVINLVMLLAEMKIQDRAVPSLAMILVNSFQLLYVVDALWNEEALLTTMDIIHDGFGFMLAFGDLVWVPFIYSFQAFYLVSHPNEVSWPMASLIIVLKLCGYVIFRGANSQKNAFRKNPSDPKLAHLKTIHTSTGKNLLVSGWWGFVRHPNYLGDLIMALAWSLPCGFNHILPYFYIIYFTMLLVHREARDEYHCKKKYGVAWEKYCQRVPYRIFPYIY
The assay is described as above. Put shortly:
as §1
Regarding PFTAFFVMMEWVQVPK, the “phage ELISA signal ratio” value turned out to be 2.52.
With PYDNYRVVQIPWLFSD, the “phage ELISA signal ratio” value was found to be 3.18.
As for DDVTWMWPPGGYFVNM, the “phage ELISA signal ratio” value amounted to 4.54.
On to YGWETIWDTFPVDMPA, for which the “phage ELISA signal ratio” value turned out to be 3.69.
On the same count and under the same terms, as for QQQKHPNFALHYHQDQ, the figure is 6.64.

For another assay, the target named is HSPA9 438-651 HSP70 (domain begin residue: 438, domain end residue: 651), P38646. The description is as above. The method, boiled down:
as §1
In the case of TYYLDPFAWEYLQAEY, the “phage ELISA signal ratio” value is 20.2.
Regarding PTLLLWQQIDQVMMKK, the “phage ELISA signal ratio” value came out at 20.8.
Still for that read-out and setting: the value for TFSMHRDEFQMLLNMM was 23.3.

The next assay addresses KMT2C 995-1055 PHD (domain begin residue: 995, domain end residue: 1055). The assay is described as above. The method, boiled down: as §1
Regarding VKTPVEDWKYLTFYYI, the “phage ELISA signal ratio” value is 6.07.

Another assay deals with KARS 71-214 tRNA_anti-codon (domain begin residue: 71, domain end residue: 214), Q15046. Described as above. Put shortly: as §1
Sequence of KARS 71-214 tRNA_anti-codon (domain begin residue: 71, domain end residue: 214), Q15046 (Q15046 whole entry, looked up, tested part not stated): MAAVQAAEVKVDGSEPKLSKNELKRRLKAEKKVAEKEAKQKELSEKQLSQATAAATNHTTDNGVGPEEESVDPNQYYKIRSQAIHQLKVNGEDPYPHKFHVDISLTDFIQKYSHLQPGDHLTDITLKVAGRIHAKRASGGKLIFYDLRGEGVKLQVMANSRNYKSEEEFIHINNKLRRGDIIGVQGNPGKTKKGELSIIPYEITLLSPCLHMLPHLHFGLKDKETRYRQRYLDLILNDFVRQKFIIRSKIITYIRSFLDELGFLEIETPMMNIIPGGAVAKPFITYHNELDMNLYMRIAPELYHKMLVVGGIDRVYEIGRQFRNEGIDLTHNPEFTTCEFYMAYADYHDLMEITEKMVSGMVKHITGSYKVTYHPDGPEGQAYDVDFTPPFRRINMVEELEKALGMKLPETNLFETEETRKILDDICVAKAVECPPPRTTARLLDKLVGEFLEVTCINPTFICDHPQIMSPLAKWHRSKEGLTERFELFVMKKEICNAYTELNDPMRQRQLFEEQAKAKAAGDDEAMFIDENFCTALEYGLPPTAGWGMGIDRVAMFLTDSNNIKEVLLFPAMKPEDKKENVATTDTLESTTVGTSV
As for DWEWYQYFNAPQPVKG, the “phage ELISA signal ratio” value was found to be 25.1.
With EQWEIEWLEHFNTYWE, the “phage ELISA signal ratio” value stood at 17.2.

The target in a further assay is T3, LRP5 340-601 Ldl_recept_b (domain begin residue: 340, domain end residue: 601), O75197.
T3 chain: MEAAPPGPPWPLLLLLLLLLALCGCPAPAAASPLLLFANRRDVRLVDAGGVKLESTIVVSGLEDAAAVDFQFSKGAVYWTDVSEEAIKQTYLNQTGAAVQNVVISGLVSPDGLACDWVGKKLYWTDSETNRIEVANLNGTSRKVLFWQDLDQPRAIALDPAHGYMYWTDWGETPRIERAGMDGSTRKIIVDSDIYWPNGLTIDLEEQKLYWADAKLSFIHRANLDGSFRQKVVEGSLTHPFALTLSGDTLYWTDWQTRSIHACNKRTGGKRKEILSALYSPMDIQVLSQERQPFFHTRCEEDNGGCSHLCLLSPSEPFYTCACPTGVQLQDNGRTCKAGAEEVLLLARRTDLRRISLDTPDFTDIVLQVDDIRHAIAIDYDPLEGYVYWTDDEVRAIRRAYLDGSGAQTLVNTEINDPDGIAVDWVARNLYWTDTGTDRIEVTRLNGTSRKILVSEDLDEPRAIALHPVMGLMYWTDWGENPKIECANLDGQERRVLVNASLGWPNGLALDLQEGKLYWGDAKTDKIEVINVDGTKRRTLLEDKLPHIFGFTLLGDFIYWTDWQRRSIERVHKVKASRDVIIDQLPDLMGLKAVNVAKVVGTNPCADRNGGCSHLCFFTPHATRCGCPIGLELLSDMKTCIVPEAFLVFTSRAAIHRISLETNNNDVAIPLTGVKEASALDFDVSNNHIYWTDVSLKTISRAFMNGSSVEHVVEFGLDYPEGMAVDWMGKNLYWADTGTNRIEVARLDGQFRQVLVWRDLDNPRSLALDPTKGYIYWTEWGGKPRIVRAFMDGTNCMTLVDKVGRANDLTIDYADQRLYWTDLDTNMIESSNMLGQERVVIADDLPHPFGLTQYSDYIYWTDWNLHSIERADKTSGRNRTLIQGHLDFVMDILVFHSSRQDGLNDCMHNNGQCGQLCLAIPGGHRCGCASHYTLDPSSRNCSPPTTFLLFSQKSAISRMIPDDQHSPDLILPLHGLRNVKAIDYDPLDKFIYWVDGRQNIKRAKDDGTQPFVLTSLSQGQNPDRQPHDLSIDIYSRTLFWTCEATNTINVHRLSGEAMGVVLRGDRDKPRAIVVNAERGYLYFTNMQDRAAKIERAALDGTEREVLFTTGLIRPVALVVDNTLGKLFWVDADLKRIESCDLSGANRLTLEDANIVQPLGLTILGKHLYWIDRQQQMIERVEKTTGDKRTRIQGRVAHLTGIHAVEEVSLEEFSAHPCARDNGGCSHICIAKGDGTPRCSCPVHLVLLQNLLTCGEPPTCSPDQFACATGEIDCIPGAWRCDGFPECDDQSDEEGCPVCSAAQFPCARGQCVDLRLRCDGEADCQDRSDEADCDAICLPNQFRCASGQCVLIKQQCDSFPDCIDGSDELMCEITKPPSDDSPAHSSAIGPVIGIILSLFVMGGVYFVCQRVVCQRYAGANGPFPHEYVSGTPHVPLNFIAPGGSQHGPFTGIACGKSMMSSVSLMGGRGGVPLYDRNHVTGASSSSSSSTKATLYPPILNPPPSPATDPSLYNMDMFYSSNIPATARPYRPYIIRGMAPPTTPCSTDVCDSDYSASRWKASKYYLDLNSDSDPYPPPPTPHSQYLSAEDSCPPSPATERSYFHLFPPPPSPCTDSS
The assay is described as above. The method, boiled down: as §1
Take EWSSNEWWDAYSAMTV: the “phage ELISA signal ratio” value stood at 7.31.

The target in a further assay is KMT2C 1055-1137 PHD (domain begin residue: 1055, domain end residue: 1137). Described as above. The method, boiled down: as §1
As to DNYMESMYEAMGDPKK, the “phage ELISA signal ratio” value amounted to 6.88.
